Compounds with a hit are over-represented: about 19% of the library has one in this group of screens.
TDP1 cell noCPT: qHTS for Inhibitors of human tyrosyl-DNA phosphodiesterase 1 (TDP1): qHTS in cells in absence of CPT | DT40 Tdp1-/- hTDP1 cells, no CPT, ATP luminescence, 48 h | 420,000 compounds, 15% hits | AID 686978, 2013 | Potency, µM (titrated, usually from 46.2 µM), for the others: top-dose activity change, negative = growth inhibition, usual class: inhibitors; further: potency means the concentration at half of the fitted maximal effect; on the % scale 0 is the no-effect control and ±100 the full control effect; nearly all actives have a fitted effect of over 55% in size
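Growth of hTDP1-complemented DT40 Tdp1-knockout cells is measured by ATP luminescence after at least 48 hr compound exposure at 37 °C, with DMSO substituting for the 20 nM CPT used in the parallel screen.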
IL-1B inflam inh: inflammasome signaling inhibition, IL-1 beta readout; THP-1 LPS/ATP IL-1B secretion, AlphaLISA, 16 h; hits give low values; activity change, % at 57.5 µM; 360,000 compounds, 4.7% hits; AID 743279; in the data active means activity change below about -50%; inconclusive means mostly about -30% to -49%; further: on the % scale 0 is the no-effect control and ±100 the full control effect
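THP-1 cells pretreated 1 hr with compounds (up to 57.5 uM final), then stimulated with LPS (250 ng/mL final) plus ATP (1.25 mM final); secreted IL-1B measured by AlphaLISA after 16 hr, decreased signal indicating inhibition.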
HepG2 tox-1: HepG2 cytotoxicity, counter-screen for TGF-b inhibitors; HepG2 CAGA-GFP viability, ATP luminescence, 18 h; Potency, µM (titrated, usually from 46.1 µM), without a hit: at the highest dose activity change, negative = cytotoxicity, usual class: cytotoxic; 410,000 compounds, 0.76% hits; AID 588856; further: potency means the concentration at half of the fitted maximal effect
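CellTiter-Glo luminescence gave cytotoxicity after 18 hours at 37 degrees C. The cells were HepG2 CAGA-GFP in 1% FBS DMEM, stimulated with 500 pg/mL TGF-beta after compound addition. %Activity was normalised to no-cell wells (complete cell-killing) and DMSO (no toxicity), and curves were fitted and classified.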
TDP1 inh: inhibitors of human tyrosyl-DNA phosphodiesterase TDP1 | Q9NUW8 | recombinant TDP1, AlphaScreen DNA substrate cleavage | Potency, µM (titrated, usually from 130 µM), inactives show at the top dose activity change, negative = inhibition, hits mostly inhibitors | 350,000 compounds, 0.28% hits | AID 485290; further: potency means the concentration at half of the fitted maximal effect; on the % scale 0 is the no-effect control and ±100 the full control effect; nearly all actives have a fitted effect of over 40% in size
Target sequence (Q9NUW8 whole entry, looked up): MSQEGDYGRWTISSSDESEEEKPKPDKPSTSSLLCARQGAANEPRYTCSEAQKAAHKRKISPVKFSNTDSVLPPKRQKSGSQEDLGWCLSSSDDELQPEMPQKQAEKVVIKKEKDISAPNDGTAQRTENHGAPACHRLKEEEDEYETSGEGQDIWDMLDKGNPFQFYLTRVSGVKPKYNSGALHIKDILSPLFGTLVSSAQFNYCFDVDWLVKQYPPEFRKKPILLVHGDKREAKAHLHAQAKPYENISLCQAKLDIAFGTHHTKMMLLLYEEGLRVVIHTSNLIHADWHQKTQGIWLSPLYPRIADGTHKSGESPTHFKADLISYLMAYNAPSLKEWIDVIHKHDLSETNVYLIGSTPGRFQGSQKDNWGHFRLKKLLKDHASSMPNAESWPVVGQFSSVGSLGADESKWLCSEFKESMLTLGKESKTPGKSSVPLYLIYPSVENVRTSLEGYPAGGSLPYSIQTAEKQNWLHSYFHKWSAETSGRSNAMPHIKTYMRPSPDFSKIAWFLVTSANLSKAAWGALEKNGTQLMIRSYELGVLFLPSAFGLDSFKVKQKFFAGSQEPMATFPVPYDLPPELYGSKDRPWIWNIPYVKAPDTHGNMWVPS
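Steps: enzyme plus compound, 15 min RT; add biotin/phosphotyrosine-FITC oligonucleotide (15 nM final), react 5 min; add donor/acceptor beads (10 ug/ml final), 10 min; read AlphaScreen. Tdp1 at 1 nM final.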
TDP1 cell CPT: DT40-hTDP1 cell growth loss with CPT. chicken DT40 Tdp1-/-;hTDP1 cells + 20 nM CPT, ATP luminescence, 48 h. Potency, µM (top dose mostly 46.2 µM), inactives show at the top dose activity change, negative = growth inhibition, usual class: inhibitors. 420,000 compounds, 12% hits. AID 686979; further: potency means the concentration at half of the fitted maximal effect; on the % scale 0 is the no-effect control and ±100 the full control effect; nearly all actives have a fitted effect of over 55% in size
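Cell growth measured by CellTiter-Glo luminescence after a minimum 48 h, 37 C compound exposure with 20 nM CPT in Tdp1-knockout DT40 cells stably expressing hTDP1, seeded 400/well; qHTS titration format.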
TGFb inhibitor: inhibitors of TGF-b signaling; HepG2 CAGA-GFP TGF-b/SMAD3 reporter, GFP fluorescence, 18 h; TGF-beta stimulated, 500 pg/mL final; Potency, µM (highest dose often 46.1 µM), inactives show top-dose activity, negative = inhibition, most hits filed as inhibitors; 410,000 compounds, 1.2% hits; AID 588855; further: potency means the concentration at half of the fitted maximal effect; on the % scale 0 is the no-effect control and ±100 the full control effect; nearly all actives have a fitted effect of over 65% in size
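Inhibition was scored as loss of TGF-beta-induced (500 pg/mL final, 18 hours, 37 degrees C) GFP in HEPG2 cells carrying a CAGA-GFP reporter, in DMEM with 1% FBS. Well GFP was summed per cell; Activity was normalised to unstimulated and stimulated DMSO wells, then concentration-response fitting.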
TGFb CAGA inh: confirmation of TGF-b signaling inhibitors in HepG2 reporter cells; 1,600 compounds, 63% hits; HepG2 CAGA-GFP TGF-b reporter, GFP fluorescence, 18 h; cells stimulated with TGF-beta, 500 pg/mL; Potency, µM (doses to about 46.1 µM), inactives show at the top dose activity, negative = inhibition, hits mostly inhibitors; AID 720534; shares compounds with TGFb inhibitor; further: potency means the concentration at half of the fitted maximal effect; on the % scale 0 is the no-effect control and ±100 the full control effect; nearly all actives have a fitted effect of over 65% in size
HepG2 tox-2: toxic to HepG2 cells in TGF-b counterscreen; shares compounds with TGFb inhibitor; HepG2 CAGA-GFP viability, ATP luminescence, 18 h; cells stimulated with TGF-beta, 500 pg/mL; Potency, µM (series often up to 46.1 µM), without a hit: at the top dose activity, negative = cytotoxicity, actives largely listed as inhibitors; 1,600 compounds, 27% hits; AID 720535; further: potency means the concentration at half of the fitted maximal effect; on the % scale 0 is the no-effect control and ±100 the full control effect; nearly all actives have a fitted effect of over 70% in size
TGFb CCL64 inh: blocks TGF-b signaling in CCL64 reporter cells; 1,600 compounds, 41% hits; shares compounds with TGFb inhibitor; Potency, µM (highest dose often 46.1 µM), without a hit: at the highest dose activity, negative = inhibition, most hits filed as inhibitors; CCL64 CAGA-GFP reporter, TGF-b stimulated, GFP fluorescence, 18 h; further: potency means the concentration at half of the fitted maximal effect; nearly all actives have a fitted effect of over 65% in size
TGFb COP inh: blocks TGF-b signaling in HepG2 COP reporter | Potency, µM (titrated, usually from 46.1 µM), for inactives: top-dose activity, negative = inhibition, actives largely listed as inhibitors | 1,600 compounds, 3% hits | shares compounds with TGFb inhibitor | HepG2 COP-GFP TGF-b reporter, GFP fluorescence, 18 h; cells stimulated by added recombinant TGF-beta; further: potency means the concentration at half of the fitted maximal effect; nearly all actives have a fitted effect of over 70% in size
Numbers without * were called inactive; ? = inconclusive; · = not tested or not shown; [ ] = dose if it differs, or a comment. Unless noted, the call rests on the fitted dose curve; in most records, active means well fitted curve in the direction sought with a large enough effect; inconclusive means small, poorly fitted or top-dose-only effect, or another doubt; inactive means no such curve, though single readings can be large; an effect the other way counts as inactive or inconclusive.

SMILES	TDP1 cell noCPT	IL-1B inflam inh	HepG2 tox-1	TDP1 inh	TDP1 cell CPT	TGFb inhibitor	TGFb CAGA inh	HepG2 tox-2	TGFb CCL64 inh	TGFb COP inh
COc1ccc(NC(=O)/C(=C\c2ccc(F)cc2)NC(=O)c2ccco2)cc1	-24%	-9	-2%	0%	1%	?	·	·	·	·
COCCN=c1scc(-c2cccs2)n1/N=C(\C)c1ccco1	?	?	-23%	5%	?	-20%	·	·	·	·
CN(C)c1ccc(C2CNC(c3ccc(Cl)c([N+](=O)[O-])c3)c3[nH]c4ccccc4c32)cc1 (centres undefined)	18µM*	-25	-33%	·	23µM*	8.9µM*	?	-28%	21µM*	18%
Cc1ccc(C)c(S(=O)(=O)Nc2ccccc2C(=O)Nc2cc(C)on2)c1	?	34	-36%	-2%	16µM*	7.9µM*	?	?	?	22%
COc1ccc(-c2cc3nc(NCC4CCCCC4)n(C)c(=O)c3s2)cc1OC	?	13	-29%	·	?	10µM*	?	?	?	65%
COC(=O)c1cc(C(=O)Nc2cc(C)on2)cc([N+](=O)[O-])c1	16%	-9	-6%	·	-1%	23%	·	·	·	·
CCO[C@@H]1OC(C(=O)NCc2nc3ccccc3[nH]2)=C[C@H](C(C)(C)C)[C@H]1CCCO	1.2µM*	34	-5%	·	1.3µM*	1.6µM*	?	6%	?	-25%
CCCS(=O)(=O)Nc1ccc(Nc2c3ccccc3nc3ccccc23)c(OC)c1	0.16µM*	-94*	-84%	·	0.16µM*	10µM*	?	15µM*	13µM*	5%
Cc1ccc(NC(=O)CN2C(=O)C3(SCC(=O)N3c3ccc(F)c(F)c3)c3ccccc32)c(C)c1 (centres undefined)	?	·	-14%	1%	?	1%	·	·	·	·
COc1cccc(NS(=O)(=O)c2ccc3c(c2)N(C(C)=O)CCS3)c1	?	13	-20%	3%	?	-16%	·	·	·	·
CN(C)CC(C(=O)c1ccccc1)c1ccccc1 (centres undefined)	1.5µM*	-101*	8.9µM*	0%	1.2µM*	4µM*	5.2µM*	10µM*	3.3µM*	?
CC=Cc1cc2c(c(=O)o1)C(=O)C(O)C(C)O2 (centres undefined)	2.9µM*	-101*	-17%	·	3.7µM*	11µM*	5.2µM*	21µM*	?	20%
CCCc1cc(=O)oc2cc(C)c3c(C(C)(C)C)coc3c12	?	·	-8%	1%	?	-4%	·	·	·	·
Cc1ccc(NC(=O)C2CCN(c3nc4ccccc4[nH]3)CC2)c(C)c1	?	·	-31%	5%	?	0%	·	·	·	·
Oc1ccccc1/C=N/Nc1ccccc1	-6%	24	-38%	3%	-10%	?	·	·	·	·
Cc1ccc(NS(=O)(=O)c2ccc(OCC(=O)Nc3cccc([N+](=O)[O-])c3)c(C)c2)cc1	?	?	-20%	7%	?	11µM*	-78%	-25%	10%	37%
CCOC(=O)Oc1ccc(/C=C2\N=C(C)OC2=O)cc1	-24%	-15	-2%	·	-26%	-5%	·	·	·	·
COc1ccc(NC(=O)c2c(Nc3ccccc3)sc(C(=O)c3ccc(F)cc3)c2N)cc1	2.1µM*	0	-58%	13%	2.3µM*	3.2µM*	-22%	-27%	?	-1%
CC(=O)c1ccc(NC(=O)c2sc(-n3nc(C)c(CCC(C)C)c3C)nc2C)cc1	?	·	-10%	3%	-70%	-2%	·	·	·	·
COc1ccc(OC)c(-c2noc(N3CCN(c4cccc(C)c4C)CC3)n2)c1	-18%	·	-8%	-5%	-10%	?	·	·	·	·
Cc1nc(Nc2nc(CSc3nc4ccccc4[nH]3)cc(=O)[nH]2)nc2ccccc12	6.5µM*	-87*	-16%	5%	4.1µM*	18µM*	5.2µM*	4.1µM*	6.5µM*	38%
Cc1cc(C)cc(NC(=O)Cn2c(=O)oc3cc(S(=O)(=O)N4CCC(C)CC4)ccc32)c1	15µM*	1	7.9µM*	4%	6.5µM*	7.9µM*	?	-22%	?	8%
COc1ccc(-c2[nH]c(-c3cc(OC)c4c(c3)OCO4)nc2-c2ccccc2)cc1	?	-17	4%	6%	?	?	13µM*	?	?	36%
CCCCSc1nc(C)cc(SCC(=O)N/N=C/c2cccc(OC)c2O)n1	1.3µM*	136	-26%	9%	1.5µM*	7.9µM*	8.2µM*	?	12µM*	-1%
